We go through seven compounds from PubChem BioAssay (NCI).

What all share (assay): NCI-60 one-dose screen, 48 h (100 = growth as untreated, 0 = no growth, -100 = all killed)
Holding throughout (details): 10 µM unless noted

Assay [1] has as its system HCT-15 colon.
In assay [2] the test system is HT29 colon.
In assay [3] the test system is SNB-75 CNS.
In assay [4] the test system is SNB-19 CNS.
In assay [5] the test system is U251 CNS.
For assay [6], the system named is PC-3 prostate.
Assay [7] concerns SK-MEL-5 melanoma.
Assay [8] has as its system UACC-62 melanoma.
Assay [9] has as its system LOX IMVI melanoma.
In assay [10] the test system is SK-MEL-28 melanoma.
Assay [11] deals with SK-MEL-2 melanoma.
Assay [12] has as its system EKVX NSCLC.
The test system of assay [13] is SN12C renal.
Assay [14] deals with UO-31 renal.
Assay [15] has as its system TK-10 renal.
Assay [16] relates to ACHN renal.
Assay [17] deals with CAKI-1 renal.
Assay [18] relates to A498 renal.
For assay [19], the system named is CCRF-CEM leukemia.
Assay [20] concerns MOLT-4 leukemia.

This is part of a sample that, as a whole, favours compounds with a hit. Of some 83,000 tested, about 20% had one in any assay.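 Single-concentration screen, 48 h exposure, 96-well plates. Endpoint: percent growth. Below 10 = active.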 Values without a mark were called inactive. Activity calls are given as the source filed them.

Turning to `Cc1ccc(S(=O)(=O)NCCCNc2nccc(-c3[nH]c(-c4ccccc4)nc3-c3ccc(F)c(O)c3)n2)cc1`, the growth in [1] was 76%; in [2], 96.2%; in [3], 73.9%; in assay [4], 107%; in assay [5], 98.2%; in [6], 69.5%. Moreover, the growth in [7] was 38.6%; in assay [8], 18.7%; in assay [9] it was 73.8%; in assay [10], 38.3%; in [11], 24.8%; in assay [12] it was 94.9%. Also, the growth in assay [13] was 99.2%; in [14], 115%; in assay [15] it was 134%; in [16], 85.8%; in [17] it was 90.7%; in [18], 76.3%. For the same compound, the growth is 39.7% in assay [19] and 39.2% in assay [20].

With `Clc1ccc2[nH]cc(-c3cncn3CCc3ccc4c(c3)OCO4)c2c1`, the growth was 72% in assay [1]; 70.5% in assay [2]; 73.8% in [3]; 82.1% in assay [4]; 69.9% in assay [5]; 51% in [6]. Besides, the growth in [7] was 33.8%; in assay [8], 62.3%; in [9], 91.5%; in assay [10], 93.5%; in [11] it was 86.4%; in assay [12] it was 48%. Also, the growth was 77% in assay [13]; 51.9% in [14]; 96.9% in assay [15]; 78.4% in [16]; 35.6% in [17]; 56.3% in assay [18]. Further, the growth is 64.2% in assay [19] and 60.4% in assay [20].

`NNc1nnc2nc(Nc3ccccc3)nc(Nc3ccc(S(N)(=O)=O)cc3)n12`: the growth in assay [1] was 100%; in assay [2] it was 108%; in assay [3], 90.6%; in [4], 102%; in [5] it was 105%; in assay [6] it was 103%. The growth is 101% in [7]; 95.8% in assay [8]; 97.3% in [9]; 106% in assay [10]; 111% in assay [11]; 99.4% in assay [12]. Moreover, the growth in assay [13] was 98.8%; in assay [14], 82.2%; in assay [15], 106%; in assay [16], 106%; in [17] it was 94.5%; in assay [18], 102%. For the same compound, the growth was 92.5% in assay [19] and 105% in assay [20].

Take `Oc1[nH]c2ccc(Cl)cc2c1N=Nc1nc(N=Nc2c(O)[nH]c3ccc(Cl)cc23)nc(N2CCCCC2)n1`: the growth in assay [1] is 88.4%; in [2], 39.3%; in assay [3], 95.3%; in [4], 42.1%; in [5], 19.8%; in assay [6], 19.5%. The growth was 87% in [7]; 88.5% in assay [8]; 24.6% in [9]; 97.5% in assay [10]; 86.7% in assay [11]; 50.8% in [12]. The growth in assay [13] is 42.5%; in assay [14], 86.7%; in assay [15] it was 121%; in assay [16], 88.6%; in assay [17], 88.1%; in assay [18], 94.2%. For the same compound, the figures for the growth in assay [19] and in assay [20] were 9.81% (active) and 22.1%, respectively.

`CN1CCN(Cc2ccc(NC(=O)c3cncc(C#Cc4cnc5ccc(NCCO)nn45)c3)cc2C(F)(F)F)CC1`: the growth in assay [1] was 33.2%; in assay [2], -28% (active); in assay [3], -90.5% (active); in assay [4], 0.946% (active); in assay [5], -19.6% (active); in assay [6] it was 3.35% (active). The growth in assay [7] is -22.2% (active); in [8], -32.7% (active); in [9], -87.8% (active); in [10], -24.4% (active); in assay [11], -89% (active); in assay [12], -0.668% (active). The growth in [13] was 1.09% (active); in [14], 58.4%; in assay [15] it was -16.3% (active); in assay [16], 8.5% (active); in assay [17] it was -3.82% (active); in assay [18], -94.3% (active). The growth in [19] is 9.38% (active); in assay [20], 3.21% (active).

Regarding `CN(C)c1cccc2c(S(=O)(=O)Nc3cccc(-c4csc(NC(=O)CCCCCN5CCN(CCO)CC5)n4)c3)cccc12`, the growth in [1] is 90.6%; in [2], 17%; in assay [3], 80.1%; in assay [4], 87.9%; in assay [5], 70.2%; in assay [6], 72.3%. Besides, the growth in [7] is 79.2%; in [8] it was 94.1%; in assay [9], 12.9%; in assay [10] it was -7.14% (active); in [11], 99.7%; in [12], 85%. For the same compound, the growth was 80.1% in assay [13]; 86.4% in assay [14]; 120% in [15]; 96.9% in assay [16]; 86.1% in [17]; 101% in [18]. Besides, the growth was 72.8% in [19] and 47.5% in assay [20].

`CCN(CC)c1ccc(/C=N/NC(=O)c2ccc(NS(C)(=O)=O)cc2)cc1`: the growth in assay [1] is 20.4%; in assay [2], 32.1%; in assay [3] it was 73.3%; in [4] it was 39.2%; in assay [5], 31.1%; in assay [6], 37.2%. Also, the growth in assay [7] was 4.46% (active); in [8] it was 12.3%; in assay [9], 9.94% (active); in [10] it was 23.8%; in assay [11], 40.1%; in assay [12] it was 22.4%. The growth in [13] was 37.5%; in assay [14] it was 15.7%; in assay [15], 48.3%; in assay [16], 10.9%; in assay [17] it was 25.2%; in assay [18], 40.1%. In addition, the growth is 13% in assay [19] and 14.4% in assay [20].
